Source: PubChem BioAssay (National Center for Advancing Translational Sciences (NCATS))
Sampled rows, rich in hits. Any-hit rate of the full collection: about 9.4%.
Pf growth 96h = P. falciparum growth inhibition at 96 hour, primary screen for plastid delayed-death inhibitors; actives 6.9% (n = 320,000); Potency, µM (top dose mostly 28.7 µM), for the others: at the highest dose activity change, negative = inhibition, actives largely listed as inhibitors; P. falciparum luciferase reporter growth, 96 h; further: on the % scale 0 is the no-effect control and ±100 the full control effect
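Luminescence readout: decreased luciferase signal marks inhibited growth of reporter-expressing P. falciparum in infected red cells (2% hematocrit, 0.05% parasitemia final), exposed to compound two generations (96 h, 37 C, 5% CO2).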
SARS PLP yeast = inhibitors of SARS-CoV papain-like protease in yeast | S. cerevisiae expressing SARS-CoV PLpro, growth rescue | Potency, µM (series often up to 32.9 µM), for inactives: at the top dose activity, positive = growth rescue, most hits filed as activators | actives 0.19% (n = 330,000); calls by dose curve; further: 0% is about no effect; nearly all actives have a fitted effect of over 55% in size
Pf growth 48h = P. falciparum growth inhibition at 48 hours (one generation); P. falciparum luciferase growth in erythrocytes, 48 h; Potency, µM (doses to about 28.7 µM), for inactives: at the top dose activity change, negative = inhibition, actives largely listed as inhibitors; actives 5.9% (n = 310,000); further: on the % scale 0 is the no-effect control and ±100 the full control effect
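Cell-based growth assay: transgenic P. falciparum expressing firefly luciferase, cultured in red cells within RPMI 1640 containing 0.5% w/v Albumax, 24 mM bicarbonate and gentamycin. A drop in luciferase activity indicates inhibition.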
AMA1 RON2 block = disrupts binding of P. falciparum AMA1 to RON2; actives 0.2% (n = 360,000); AID 720542; Potency, µM (doses to about 58.2 µM), for inactives: top-dose activity change, negative = inhibition, usual class: inhibitors; AlphaScreen AMA1-biotinylated RON2 peptide binding;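 further: 0% = vehicle wells and -100% = peptide control; nearly all actives have a fitted effect of over 45% in size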
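AMA1 (3D7) with his tag at 25 nM final met compounds first, then biotinylated RON2 peptide at 25 nM; detection used donor plus acceptor beads, 10 µg/mL apiece, read by AlphaScreen after 30 min at room temperature.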
Active calls of the source: *; ? = inconclusive; / = not tested or not shown; [ ] = another dose, or the depositor's remark. Unless noted, the call rests on the fitted dose curve; in most records, active means well fitted curve in the direction sought with a large enough effect; inconclusive means small, poorly fitted or top-dose-only effect, or another doubt; inactive means no such curve, though single readings can be large; an effect the other way counts as inactive or inconclusive. Potency means the concentration at half of the fitted maximal effect.

SMILES	Pf growth 96h	SARS PLP yeast	Pf growth 48h	AMA1 RON2 block
C/C(CC(=O)Nc1cccc2c1CCCC2)=N\NC(=O)Cc1ccccc1	-26.6%	-3.6%	-6.2%	63.6%
O=C(CSc1nnc(-c2ccccc2)o1)c1nnc(-c2ccccc2)o1	?	3.9%	/	27.9%
O=C(CN1CCOCC1)Nc1nc(-c2ccc3c(c2)CCN3S(=O)(=O)c2ccccc2)cs1	/	-0.4%	2.08µM*	10.3%
Nc1ccc(Br)c[n+]1Cc1cccc2cccnc12	10.4µM*	0.8%	?	0.0%
O=C(NC1CCCCC1)C(c1ccc2ncccc2c1)N(Cc1cccs1)C(=O)c1cccs1 (centres undefined)	?	-20.3%	11.7µM*	4.5%
O=C(Nc1ccc(NC(=O)C2CC2)nc1)c1cccc(F)c1	-3.1%	12.8%	35.0%	-8.2%
COc1c(OC)c2[nH]c(=O)cc3c4ccccc4n(c1=O)c23	35.5%	-1.1%	-17.3%	3.6%
CCCc1cc(C(=O)Nc2c(C)n(C)n(-c3ccccc3)c2=O)no1	9.28µM*	3.6%	/	1.1%
COc1cccc(NC(=O)CCc2nnc3ccc(N4CCN(c5cccc(OC)c5)CC4)nn23)c1	?	0.1%	?	3.0%
O=C(CCn1nnc2ccccc21)NNC(=O)C1CCCCC1	-16.0%	2.3%	-4.4%	54.4%
CCOc1ccc(S(=O)(=O)N2CCCC(C(=O)NCc3cccnc3)C2)cc1Cl (centres undefined)	?	0.1%	-6.9%	11.3%
COC(=O)C(Cc1ccccc1)P(=O)(c1ccccc1)c1ccccc1 (centres undefined)	?	13.8%	-14.3%	11.2%
COc1cc2c(cc1NC(=O)C(C)N1CCN(S(=O)(=O)c3ccccc3[N+](=O)[O-])CC1)oc1ccccc12 (centres undefined)	5.86µM*	-2.0%	/	10.5%
COc1ccc(OC)c(NC(=O)C2CCCN2C(=O)C2CCC(C)CC2)c1 (centres undefined)	9.28µM*	-3.4%	/	-7.3%
COc1ccccc1/C=N/NC(=O)c1c(-c2ccccc2)noc1C	2.08µM*	0.3%	-14.8%	9.2%
O=C(Nc1ccon1)c1ccc(OC2CCCC2)cc1	5.22µM*	-11.1%	-14.1%	-2.8%
Cc1sc(NC(=O)CN2CCOCC2)nc1-c1ccc2c(c1)CCN2S(=O)(=O)c1ccccc1	/	-1.4%	11.7µM*	0.7%
COc1ccc(CCNC(=O)c2ccc(Cl)cc2Cl)cc1	/	-10.9%	5.5%	22.8%
CC1Oc2ccccc2N(Cc2ccccc2Cl)C1=O (centres undefined)	11.7µM*	2.5%	?	38.2%
N#CCC(=O)N1CCN(C(c2ccccc2)c2ccccc2)CC1	/	/	/	0.0%
C/C=C(\C)C(=O)N[C@@H](c1ccccc1)[C@@H](O)C(=O)O[C@H]1C[C@@]2(O)[C@@H](OC(=O)c3ccccc3)C3[C@](C)(C(=O)[C@H](OC(C)=O)C(=C1C)C2(C)C)[C@@H](O)C[C@H]1OC[C@@]31OC(C)=O (some centres undefined)	0.0329µM*	-0.1%	?	0.0%
COc1ccc2c(C#N)c3ccccn3c2c1	-16.0%	-1.3%	20.3%	52.3%
COc1cccc(N2CCN(C(=O)CCc3nnc4ccc(N5CCCC5)nn34)CC2)c1	?	0.3%	?	-9.0%
O=C(CN1CCCN(S(=O)(=O)c2ccc(F)cc2)CC1)Nc1cccc(F)c1	0.0%	-0.1%	-3.8%	-15.1%
Cc1cccc(NC(=O)CSCC(=O)Nc2cc(Cl)ccc2N2CCOCC2)c1	?	-10.6%	11.7µM*	9.1%
SMILES	Pf growth 96h	SARS PLP yeast	Pf growth 48h	AMA1 RON2 block
Cc1cc(C(=O)CSc2ncn[nH]2)c(C)n1-c1cccc(S(=O)(=O)N2CCOCC2)c1	?	-3.6%	-20.2%	6.2%[2.32 µM]
CCc1cc2cc(C)cc(C)c2nc1SCC(=O)N1CCN(C(=O)c2ccco2)CC1	8.28µM*	?	-24.4%	0.2%
CC1CN(c2cc(-c3ccccc3)c3ccccc3n2)CC(C)O1 (centres undefined)	2.62µM*	-23.6%	/	45.9%
O=c1oc2c(O)c(O)cc3c(=O)oc4c(O)c(O)cc1c4c23	3.7µM*	1.41µM*	5.22µM*	0.794µM*
COc1ccccc1/C=N/NC(=O)C1=NNC(c2ccccc2)(c2ccccc2)C1	?	-20.5%	7.38µM*	/
O=C(NC1CCCCC1)C(c1ccc2ncccc2c1)N(Cc1ccco1)C(=O)c1ccc2c(c1)OCCO2 (centres undefined)	2.62µM*	-10.6%	5.22µM*	-8.7%
CC1=NC(=O)C(N=Nc2ccccc2)N1c1ccccc1 (centres undefined)	33.7%	1.6%	279.8%	?
O=C(NC1CCCCC1)C(c1ccc2ncccc2c1)N(Cc1ccc2c(c1)OCO2)C(=O)c1ccc2c(c1)OCCO2 (centres undefined)	?	-15.9%	7.38µM*	-5.3%
